Assay results as given in PubChem BioAssay.
Active and inactive are the calls of the source. Unless noted, how the calls were made is not given here.

Tests used:
[1] = resazurin metabolic signal in HepG2 cells – cell-based, resazurin fluorescence, 24 h, PK04 Diversity Set, profiling panel (AID 1172); settings: HepG2 viability, higher = more signal; further: test concentration not given here
[2] = budding yeast growth changes without added modifier – OD600, strain BY4716, 24 h, basal condition, primary screen (AID 1173); settings: S. cerevisiae BY4716 growth, OD600, 24 h; higher = more signal, called active from +8 up or from −8 down
[3] = viability profiling in MM1S myeloma cells – cell-based, resazurin fluorescence, basal, 24 h, PK04 Diversity Set, profiling panel (AID 1174); settings: higher = more signal, called active from +8 up or from −8 down;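 further: MM1S multiple myeloma cell line; test concentration not given here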
[4] = biological target: Dihydroorotate dehydrogenase (quinone), mitochondrial (Plasmodium falciparum (isolate 3D7)) (UniProt Q08210); assay: inhibition of P. falciparum DHODH – biochemical, C-terminal His tag, absorbance 600 nm, primary screen (AID 1175); settings: PfDHODH enzyme, DCIP absorbance 600 nm; higher = more signal, called active from +8 up or from −8 down;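 further: recombinant parasite enzyme with a five histidine tag at its C terminus; test concentration not given here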
[5] = inhibition of PAO1 biofilm formation – strain PAO1, LB-PBS medium, absorbance 600 nm, primary screen (AID 1176); further: test concentration not given here; settings: P. aeruginosa PAO1 growth/biofilm, A600, 12 h; higher = more signal
[6] = growth modulation of vineyard yeast isolate – strain RM11-1a, OD600, basal, 24 h, primary screen (AID 1177);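 further: cultures grown under basal conditions with no added stressor; test concentration not given here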; settings: S. cerevisiae RM11-1a growth, OD600, 24 h; higher = more signal, called active from +8 up or from −8 down
[7] = growth of efflux-deficient E. coli DRC39 – strain DRC39, OD650, 24 h, E. coli filamentation inducers, primary screen (AID 1178);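 further: growth measured as culture turbidity by optical density at 650 nm; test concentration not given here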; settings: E. coli DRC39 acrAB, higher = more signal, called active from +8 up or from −8 down
[8] = growth of efflux-deficient E. coli DRC39 – strain DRC39, OD650, 48 h, E. coli filamentation inducers, primary screen (AID 1179);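 further: screen aims at cell division blockers that make cells filament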; settings: E. coli DRC39 delta-acrAB growth, higher = more signal, called active from +8 up or from −8 down
[9] = viability profiling in RPMI8226 myeloma cells – cell-based, resazurin fluorescence, basal, 24 h, PK04 Diversity Set, profiling panel (AID 1180); settings: higher = more signal;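 further: RPMI8826 multiple myeloma cell line at 5000 cells per well; test concentration not given here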
[10] = biological target: E3 ubiquitin-protein ligase XIAP (Homo sapiens) (UniProt P98170); assay: small molecules binding XIAP protein – biophysical, small-molecule microarray, fluorescence 635 nm, primary screen (AID 1181); settings: higher = more signal;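 further: score merges 667 nm emission and signal to noise over triplicate slides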
Chain of E3 ubiquitin-protein ligase XIAP (Homo sapiens) (P98170 whole entry, looked up): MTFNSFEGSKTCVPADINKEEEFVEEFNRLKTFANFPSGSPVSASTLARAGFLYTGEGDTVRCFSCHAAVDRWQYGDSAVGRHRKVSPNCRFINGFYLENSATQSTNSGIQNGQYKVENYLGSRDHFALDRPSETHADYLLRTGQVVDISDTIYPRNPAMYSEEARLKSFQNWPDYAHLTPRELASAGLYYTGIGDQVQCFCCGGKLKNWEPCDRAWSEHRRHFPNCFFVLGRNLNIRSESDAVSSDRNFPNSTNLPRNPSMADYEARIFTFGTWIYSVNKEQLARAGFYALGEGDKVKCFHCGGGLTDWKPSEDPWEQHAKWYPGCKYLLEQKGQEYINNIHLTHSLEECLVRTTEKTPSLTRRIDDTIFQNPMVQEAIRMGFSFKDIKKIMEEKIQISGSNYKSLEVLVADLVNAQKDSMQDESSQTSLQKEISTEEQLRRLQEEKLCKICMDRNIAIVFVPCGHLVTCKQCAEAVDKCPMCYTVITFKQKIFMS

Chain of Dihydroorotate dehydrogenase (quinone), mitochondrial (Plasmodium falciparum (isolate 3D7)) (Q08210 whole entry, looked up): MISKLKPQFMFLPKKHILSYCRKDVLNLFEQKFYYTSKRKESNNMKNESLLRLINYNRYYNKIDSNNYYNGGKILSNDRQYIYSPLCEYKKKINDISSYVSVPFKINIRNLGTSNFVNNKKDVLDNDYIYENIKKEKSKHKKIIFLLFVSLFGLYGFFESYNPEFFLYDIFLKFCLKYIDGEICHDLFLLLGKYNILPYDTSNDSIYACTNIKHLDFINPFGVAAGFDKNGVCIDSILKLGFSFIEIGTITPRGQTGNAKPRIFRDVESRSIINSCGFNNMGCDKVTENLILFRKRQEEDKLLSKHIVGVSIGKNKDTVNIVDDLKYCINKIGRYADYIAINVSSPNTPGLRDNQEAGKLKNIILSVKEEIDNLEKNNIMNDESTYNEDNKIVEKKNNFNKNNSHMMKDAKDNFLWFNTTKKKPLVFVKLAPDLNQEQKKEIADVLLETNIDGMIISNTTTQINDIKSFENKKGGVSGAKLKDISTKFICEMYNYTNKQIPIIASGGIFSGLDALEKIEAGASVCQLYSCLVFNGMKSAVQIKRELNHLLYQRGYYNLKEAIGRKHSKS

Question: With CC(C)[C@H]1NC(=O)[C@@]23C(=O)N[C@@H](Cc4ccccc4)C2[C@H](C)[C@@]2(C)O[C@H]2C3/C=C/C/C=C\CNC(=O)[C@H](Cc2ccccc2)NC1=O (stereo not given in full) as the molecule, how does the z-score [1] read?
Answer: -0.875

Question: And the z-score [2]?
Answer: -0.516 (inactive)

Question: What about the z-score [3] of the same molecule?
Answer: -0.504 (inactive)

Question: And the composite z-score [4]?
Answer: -0.141 (inactive)

Question: What about the z-score [5] of the same molecule?
Answer: -0.377 (inactive)

Question: What about the z-score [6] of the same molecule?
Answer: -0.472 (inactive)

Question: What about the z-score [7] of the same molecule?
Answer: -0.0953 (inactive)

Question: And the z-score [8]?
Answer: -1.2 (inactive)

Question: What about the z-score [9] of the same molecule?
Answer: -1.26

Question: And the composite z-score [10]?
Answer: -0.288

Question: Which results are given for Cc1cccc([C@H]2C[C@H]3C(Br)=C[C@@H]2C(=O)[C@]32CO2)c1?
Answer: z-score [1]: -0.536; z-score [2]: -12.1 (active); z-score [3]: -0.423 (inactive); composite z-score [4]: 0.288 (inactive); z-score [5]: 0.142 (inactive); z-score [6]: 0.622 (inactive); z-score [7]: 0.906 (inactive); z-score [8]: -0.0628 (inactive); z-score [9]: -0.332; composite z-score [10]: 0.172

Question: With COc1ccc([Si](C)(C)[C@H]2[C@H](CC(=O)N3CCC[C@H]3CO)O[C@@]3(C(=O)N(Cc4ccc(N5CCC5=O)cc4)c4ccccc43)[C@@H]2C)cc1 as the molecule, how does the z-score [1] read?
Answer: -1.39

Question: What about the z-score [2] of the same molecule?
Answer: -0.942 (inactive)

Question: And the z-score [3]?
Answer: -1.7 (inactive)

Question: And the composite z-score [4]?
Answer: -5.46 (inactive)

Question: What about the z-score [5] of the same molecule?
Answer: 1 (inactive)

Question: And the z-score [6]?
Answer: 0.194 (inactive)

Question: What about the z-score [7] of the same molecule?
Answer: -1.17 (inactive)

Question: What about the z-score [8] of the same molecule?
Answer: -1.29 (inactive)

Question: And the z-score [9]?
Answer: -0.944

Question: What about the composite z-score [10] of the same molecule?
Answer: -0.0339

Question: For COCC(=C=CC[C@@H](O)c1ccc(OCCO)cc1)CCO, which z-score [1] is on record?
Answer: 1.37

Question: And the z-score [2]?
Answer: -0.896 (inactive)

Question: And the z-score [3]?
Answer: 1.1 (inactive)

Question: And the composite z-score [4]?
Answer: -0.789 (inactive)

Question: And the z-score [5]?
Answer: 0.424 (inactive)

Question: What about the z-score [6] of the same molecule?
Answer: 0.453 (inactive)

Question: What about the z-score [7] of the same molecule?
Answer: 1.41 (inactive)

Question: What about the z-score [8] of the same molecule?
Answer: 1.23 (inactive)

Question: And the z-score [9]?
Answer: 2.08

Question: And the composite z-score [10]?
Answer: -0.0949

Question: For O=C(NCCN1CCOCC1)[C@@H]1c2ccccc2C(=O)N(Cc2ccccc2)[C@H]1c1ccc(CO)cc1, which z-score [1] is on record?
Answer: 1.15

Question: And the z-score [2]?
Answer: 0.476 (inactive)

Question: What about the z-score [3] of the same molecule?
Answer: 0.802 (inactive)

Question: What about the composite z-score [4] of the same molecule?
Answer: -0.547 (inactive)

Question: And the z-score [5]?
Answer: -0.838 (inactive)

Question: What about the z-score [6] of the same molecule?
Answer: 0.496 (inactive)

Question: And the z-score [7]?
Answer: 0.0077 (inactive)

Question: And the z-score [8]?
Answer: 0.76 (inactive)

Question: And the z-score [9]?
Answer: 0.822

Question: And the composite z-score [10]?
Answer: -0.0228

Question: What does the source list for COc1cc(NN2C(C(O)C3CCCCC3)C=CC3C(=O)N(c4ccccc4)C(=O)C32)cc(OC)c1OC (stereo not given)?
Answer: z-score [1]: -1.64; z-score [2]: 1.2 (inactive); z-score [3]: -1.62 (inactive); composite z-score [4]: -0.0779 (inactive); z-score [5]: 0.698 (inactive); z-score [6]: 0.135 (inactive); z-score [7]: -0.0089 (inactive); z-score [8]: -0.545 (inactive); z-score [9]: -1.67; composite z-score [10]: 0.337

Question: For COc1ccc([Si](C)(C)[C@@H]2[C@@H](CC(=O)N3Cc4ccccc4C[C@H]3CO)O[C@]3(C(=O)N(c4ccccc4)c4ccccc43)[C@H]2C)cc1, which z-score [1] is on record?
Answer: -1.05

Question: And the z-score [2]?
Answer: 0.318 (inactive)

Question: And the z-score [3]?
Answer: -2.64 (inactive)

Question: What about the composite z-score [4] of the same molecule?
Answer: 1.13 (inactive)

Question: And the z-score [5]?
Answer: 0.626 (inactive)

Question: And the z-score [6]?
Answer: 2.42 (inactive)

Question: And the z-score [7]?
Answer: 0.33 (inactive)

Question: What about the z-score [8] of the same molecule?
Answer: -0.165 (inactive)

Question: And the z-score [9]?
Answer: -4.45

Question: What about the composite z-score [10] of the same molecule?
Answer: 2.42

Question: Which z-score [1] does the source give for [N-]=[N+]=Nc1ccccc1[C@@H]1OC(c2ccc(OCCCO)cc2)=N[C@]1(Cc1ccccc1)C(=O)NCc1ccccc1 here?
Answer: -0.421

Question: What about the z-score [2] of the same molecule?
Answer: 0.152 (inactive)

Question: What about the z-score [3] of the same molecule?
Answer: -3.62 (inactive)

Question: And the composite z-score [4]?
Answer: 0.613 (inactive)

Question: What about the z-score [5] of the same molecule?
Answer: 0.563 (inactive)

Question: And the z-score [6]?
Answer: 0.265 (inactive)

Question: And the z-score [7]?
Answer: -0.324 (inactive)

Question: What about the z-score [8] of the same molecule?
Answer: -0.441 (inactive)

Question: And the z-score [9]?
Answer: -3.62

Question: What about the composite z-score [10] of the same molecule?
Answer: 0.338

Question: For C=CCOC(=O)[C@H]1[C@@H]2C(=O)O[C@@H](c3ccccc3)[C@@H](c3ccccc3)N2[C@@H](c2ccc(OCCOC(=O)[C@H]3C[C@H]4C(=O)N[C@@H](CCCCNC(C)=O)C(=O)N4[C@H]3c3cccc(OCCO)c3)cc2)[C@]12C(=O)Nc1ccc(I)cc12, which z-score [1] is on record?
Answer: -0.821

Question: And the z-score [2]?
Answer: 1.2 (inactive)

Question: What about the z-score [3] of the same molecule?
Answer: -0.682 (inactive)

Question: What about the composite z-score [4] of the same molecule?
Answer: 1.34 (inactive)

Question: And the z-score [5]?
Answer: 2.63 (inactive)

Question: And the z-score [6]?
Answer: 1.59 (inactive)

Question: And the z-score [7]?
Answer: -0.817 (inactive)

Question: What about the z-score [8] of the same molecule?
Answer: -1.2 (inactive)

Question: And the z-score [9]?
Answer: -0.538

Question: What about the composite z-score [10] of the same molecule?
Answer: -0.0228

Question: For CC(C)C(CO)N1C(=O)[C@@H]2[C@H]3C(=O)OCC=C[C@H]3OC23C=CCN(C(C)(C)C)C(=O)[C@@H]13 (stereo not given in full), which z-score [1] is on record?
Answer: -0.341

Question: And the z-score [2]?
Answer: 0.542 (inactive)

Question: What about the z-score [3] of the same molecule?
Answer: -0.763 (inactive)

Question: And the composite z-score [4]?
Answer: 0.648 (inactive)

Question: What about the z-score [5] of the same molecule?
Answer: 0.137 (inactive)

Question: And the z-score [6]?
Answer: 1.18 (inactive)

Question: What about the z-score [7] of the same molecule?
Answer: -0.804 (inactive)

Question: And the z-score [8]?
Answer: -0.854 (inactive)

Question: What about the z-score [9] of the same molecule?
Answer: -0.941

Question: And the composite z-score [10]?
Answer: -0.156

Question: What does the source list for CC(=O)n1cc(C(O)C2C=CC3C(=O)N(c4ccccc4)C(=O)C3N2Nc2ccc(C(C)C)cc2)c2ccccc21 (stereo not given)?
Answer: z-score [1]: -1.41; z-score [2]: -2.33 (inactive); z-score [3]: -1.12 (inactive); composite z-score [4]: 0.708 (inactive); z-score [5]: 1.44 (inactive); z-score [6]: 1.36 (inactive); z-score [7]: -0.0648 (inactive); z-score [8]: -0.0683 (inactive); z-score [9]: -1.06; composite z-score [10]: 0.0072

Question: For CN(C)CCCC[C@@H]1NC(=O)[C@@H]2C[C@H](C(=O)O)[C@H](c3cccc(OCCO)c3)N2C1=O, which z-score [1] is on record?
Answer: -0.0398

Question: And the z-score [2]?
Answer: -0.79 (inactive)

Question: What about the z-score [3] of the same molecule?
Answer: 0.472 (inactive)

Question: What about the composite z-score [4] of the same molecule?
Answer: -0.126 (inactive)

Question: And the z-score [5]?
Answer: 0.808 (inactive)

Question: What about the z-score [6] of the same molecule?
Answer: -0.547 (inactive)

Question: What about the z-score [7] of the same molecule?
Answer: -0.175 (inactive)

Question: And the z-score [8]?
Answer: 0.494 (inactive)

Question: What about the z-score [9] of the same molecule?
Answer: 0.259

Question: What about the composite z-score [10] of the same molecule?
Answer: -0.0398

Question: For COc1ccc(C(=O)Nc2cccc(CN3C(=O)[C@@]4(O[C@@H](CC(=O)N(CCO)Cc5ccccc5)[C@H]([Si](C)(C)c5ccc(OC)cc5)[C@H]4C)c4ccccc43)c2)cc1, which z-score [1] is on record?
Answer: -0.0246

Question: What about the z-score [2] of the same molecule?
Answer: 0.062 (inactive)

Question: What about the z-score [3] of the same molecule?
Answer: -2.3 (inactive)

Question: What about the composite z-score [4] of the same molecule?
Answer: -2.25 (inactive)

Question: What about the z-score [5] of the same molecule?
Answer: 0.711 (inactive)

Question: What about the z-score [6] of the same molecule?
Answer: 0.621 (inactive)

Question: And the z-score [7]?
Answer: 0.289 (inactive)

Question: And the z-score [8]?
Answer: 0.45 (inactive)

Question: What about the z-score [9] of the same molecule?
Answer: -2.67

Question: And the composite z-score [10]?
Answer: -0.0365
